Our source for the growth values is PubChem BioAssay (NCI).

Some test systems named below: NCI-H23 lung; NCI-H226 lung; NCI-H322M lung; HOP-62 NSCLC; NCI-H460 lung; HOP-92 NSCLC; NCI-H522 lung; A549/ATCC NSCLC; 786-0 renal; COLO 205 colon; DU-145 prostate; K-562 leukemia; MALME-3M melanoma; MDA-MB-231 breast; SF-268 CNS; SF-295 CNS; SF-539 CNS; UACC-257 melanoma; RXF 393 renal.
Common to all, as to experiment: NCI-60 one-dose screen, 48 h (100 = growth as untreated, 0 = no growth, -100 = all killed)
Common to all, as to settings: 10 µM unless noted

The structures appear in SMILES notation. This is part of a sample that, as a whole, favours compounds with a hit. Of some 83,000 tested, about 20% had one in any assay.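 Single-concentration screen, 48 h exposure, 96-well plates. Endpoint: percent growth. Below 10 = active.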 Unmarked numbers belong to inactive results. Activity calls are given as the source filed them.

Take `COc1ccc(/C(C)=C(\c2ccc(Cl)cc2)c2ccc(OCCN3CCCC3)cc2)cc1F`: the growth is 55.1% with NCI-H23 lung; 69.3% with NCI-H226 lung; 62.2% in the test with NCI-H322M lung; -17.6% (active) in the test on HOP-62 NSCLC; -55.6% (active) in the test with NCI-H460 lung; 65.8% with HOP-92 NSCLC. The growth in the test on NCI-H522 lung is 71.1%; in the test on A549/ATCC NSCLC, 42.2%; with 786-0 renal it was 4.18% (active); in the test on COLO 205 colon, -40.6% (active); with DU-145 prostate, 49.6%; in the test on K-562 leukemia, -1.68% (active). Besides, the growth was -38.2% (active) in the test with MALME-3M melanoma; 36.7% in the test with MDA-MB-231 breast; 54.7% with SF-268 CNS; -42.9% (active) in the test with SF-295 CNS; 3.19% (active) with SF-539 CNS; 2.99% (active) in the test on UACC-257 melanoma.
Take `COc1ccc(/C=C2\COc3ccc(O)cc3C2=O)c(OC)c1`: the growth with NCI-H23 lung is 83.4%; in the test on NCI-H226 lung, 104%; with NCI-H322M lung, 86.5%; in the test with HOP-62 NSCLC, 56.3%; in the test with NCI-H460 lung, 40.6%; with HOP-92 NSCLC it was 79.5%. Moreover, the growth is 39.1% with NCI-H522 lung; 51.6% with A549/ATCC NSCLC; 91.2% in the test on 786-0 renal; 108% in the test with COLO 205 colon; 65.8% with DU-145 prostate; 12.4% with K-562 leukemia. For the same compound, the growth with MALME-3M melanoma was 60.9%; in the test on MDA-MB-231 breast, 60.9%; with SF-268 CNS, 70.2%; in the test with SF-295 CNS, 80.1%; in the test with SF-539 CNS, 57.5%; in the test on UACC-257 melanoma, 74.8%.
For the compound `COc1ccc(NC(=O)c2cccc(-c3cc(=O)c4c(O)c(OC)c(OC)cc4o3)c2)cc1`, the growth in the test with NCI-H23 lung is 91.3%; in the test with NCI-H226 lung, 91.9%; in the test with NCI-H322M lung, 99.5%; with HOP-62 NSCLC, 72.2%; in the test with NCI-H460 lung, 92.7%; with HOP-92 NSCLC, 23.6%. In addition, the growth is 79.4% in the test with NCI-H522 lung; 81.3% with A549/ATCC NSCLC; 43% in the test on 786-0 renal; 97.6% in the test on COLO 205 colon; 96.9% in the test with DU-145 prostate; 91.8% with K-562 leukemia. Moreover, the growth is 80.6% in the test on MALME-3M melanoma; 92% in the test with RXF 393 renal; 54.6% in the test with SF-268 CNS; 104% with SF-295 CNS; 56.1% with SF-539 CNS; 79.2% in the test with UACC-257 melanoma.
Regarding `O=C1c2cccc3c(-c4ccc(-c5nc6c7ccccc7c7ccccc7c6[nH]5)cc4)ccc(c23)C(=O)N1CCN1CCNCC1`, the growth is 83.3% with NCI-H23 lung; 94.9% with NCI-H226 lung; 75.3% in the test on NCI-H322M lung; 62.1% in the test on HOP-62 NSCLC; 41.2% in the test with NCI-H460 lung; 86.2% in the test on HOP-92 NSCLC. The growth in the test with NCI-H522 lung was 91.8%; in the test with A549/ATCC NSCLC it was 70.7%; in the test with 786-0 renal it was 52.4%; in the test on COLO 205 colon, 61.9%; with DU-145 prostate, 42.5%; in the test on K-562 leukemia, -10.2% (active). In addition, the growth in the test with MALME-3M melanoma was 85.4%; with MDA-MB-231 breast, 63.3%; in the test on SF-268 CNS it was 104%; with SF-295 CNS it was 101%; in the test on SF-539 CNS, 73.8%; with UACC-257 melanoma, 108%.
Consider `COc1ccc(Cn2cnc3cc(C(=O)Nc4cccc5ccccc45)ccc32)c(OC)c1`, for which the growth in the test on NCI-H23 lung is 32.9% [30 µM]; in the test with NCI-H226 lung, 14.5% [30 µM]; with NCI-H322M lung, 45% [30 µM]; in the test on HOP-62 NSCLC, 41.6% [30 µM]; in the test with NCI-H460 lung, 1.11% [30 µM] (active); in the test on HOP-92 NSCLC it was 21.1% [30 µM]. The growth was 3.89% [30 µM] (active) in the test with NCI-H522 lung; 16% [30 µM] with A549/ATCC NSCLC; 20.3% [30 µM] in the test on 786-0 renal; -21.6% [30 µM] (active) with COLO 205 colon; -7.09% [30 µM] (active) in the test with DU-145 prostate; 1.36% [30 µM] (active) in the test with K-562 leukemia. In addition, the growth is 38.2% [30 µM] in the test on MALME-3M melanoma; 4.77% [30 µM] (active) with MDA-MB-231 breast; 13.8% [30 µM] in the test on SF-268 CNS; 7.91% [30 µM] (active) in the test with SF-295 CNS; -36.7% [30 µM] (active) with SF-539 CNS; 69.4% [30 µM] with UACC-257 melanoma.
With `CCOC(=O)c1sc(-c2ccc(OS(=O)(=O)c3ccc(C(C)(C)C)cc3)c(C=O)c2)nc1C`, the growth with NCI-H23 lung is 33.3%; in the test on NCI-H226 lung it was 48.5%; in the test on NCI-H322M lung, 93.7%; in the test on HOP-62 NSCLC, 52%; in the test on NCI-H460 lung, 41.7%; in the test with HOP-92 NSCLC, 21.1%. The growth in the test with NCI-H522 lung is 22.1%; with A549/ATCC NSCLC, 84.9%; in the test on 786-0 renal, 47.2%; in the test on COLO 205 colon, 72.7%; with DU-145 prostate, 43.8%; in the test on K-562 leukemia it was 16.1%. Further, the growth with MALME-3M melanoma was 45.1%; in the test on MDA-MB-231 breast, 53.7%; in the test with SF-268 CNS, 32.9%; with SF-295 CNS it was 28.6%; with SF-539 CNS, 45.6%; in the test on UACC-257 melanoma it was 52%.
Consider `Cn1cc(-c2ccc3nc(-c4ccc(CC(=O)Nc5cc(C(C)(C)C)no5)cc4)cnc3c2)cn1`, for which the growth with NCI-H23 lung was 41.8% [30 µM]; in the test with NCI-H226 lung it was 30.8% [30 µM]; in the test on NCI-H322M lung, 26.7% [30 µM]; in the test with HOP-62 NSCLC, 61.3% [30 µM]; with NCI-H460 lung it was 21.1% [30 µM]; in the test on HOP-92 NSCLC, -3.39% [30 µM] (active). Further, the growth in the test on NCI-H522 lung was 26.6% [30 µM]; with A549/ATCC NSCLC it was 33.9% [30 µM]; in the test on 786-0 renal it was 35.7% [30 µM]; in the test with COLO 205 colon, 61.6% [30 µM]; in the test on DU-145 prostate it was 22.6% [30 µM]; in the test with K-562 leukemia, 4.38% [30 µM] (active). Besides, the growth with MALME-3M melanoma was 0.481% [30 µM] (active); in the test with MDA-MB-231 breast, -5.94% [30 µM] (active); with SF-268 CNS, 27.4% [30 µM]; with SF-295 CNS it was 23.2% [30 µM]; in the test with SF-539 CNS, 16.3% [30 µM]; with UACC-257 melanoma, 41.9% [30 µM].
In the case of `COc1ccc(/C(C)=C(\c2ccc(Cl)cc2)c2ccc(OCCCN(C)C)cc2)cc1F`, the growth in the test with NCI-H23 lung is 78.1%; with NCI-H226 lung, 98%; with NCI-H322M lung, 67.6%; in the test with HOP-62 NSCLC it was 52.8%; in the test with NCI-H460 lung, -3.98% (active); with HOP-92 NSCLC, 92%. In addition, the growth is 77% in the test with NCI-H522 lung; 57.2% in the test with A549/ATCC NSCLC; 62.2% with 786-0 renal; 7.6% (active) in the test on COLO 205 colon; 73.5% in the test with DU-145 prostate; -0.587% (active) in the test on K-562 leukemia. In addition, the growth in the test with MALME-3M melanoma was 17.2%; in the test with MDA-MB-231 breast, 73.7%; in the test on SF-268 CNS, 81.8%; with SF-295 CNS, 53.5%; in the test on SF-539 CNS it was 44.9%; with UACC-257 melanoma it was 17.1%.
